Compound activity from PubChem.
Sampled rows, rich in hits. Any-hit rate of the full collection: about 6.1%.
ERK AVP inh: inhibitors of vasopressin-stimulated ERK signaling pathway. HEK293-V1b, vasopressin-stimulated pERK AlphaScreen. Potency, µM (highest dose often 57.5 µM), without a hit: at the top dose activity, negative = inhibition, usual class: inhibitors. 0.99% of 72,000 active; further: nearly all actives have a fitted effect of over 55% in size
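V1b-HEK293 cells; cpd 30 min 37C; 25 nM vasopressin 5 min; lyse 10 min; AlphaScreen beads 5 hr RT. Normalized to DMSO basal and 25 nM vasopressin; AC50 by Hill fit.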
Hsp90 Hop PPI: changes Hsp90-Hop TPR2A binding signal, up or down; Potency, µM (highest dose often 57 µM), without a hit: top-dose activity change, negative = inhibition; AlphaScreen TPR2A-His6 binding biotin-Hsp90 C-terminal peptide; 0.44% of 71,000 active; active means well fitted curve in either direction with a large enough effect; inconclusive means small, poorly fitted or top-dose-only effect, or another doubt
PK Bst: alters activity of Bacillus stearothermophilus pyruvate kinase | 1.2% of 51,000 active | Potency, µM | purified pyruvate kinase, luminescence ATP production; ribose 5-phosphate activator present at AC10; in the data active means potency below about 11 µM; inconclusive means mostly about 12 µM to 25 µM;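 the screen sought inhibitors and activators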;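 further: scaled between full activation by ribose 5 phosphate and full inhibition by luteolin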
Luciferase inh: blocks Photinus pyralis firefly luciferase activity; 2.2% of 72,000 active; P08659; purified firefly luciferase, luminescence, 8 min; Potency, µM (titrated, usually from 57.1 µM), inactives show at the top dose activity change, negative = inhibition, usual class: inhibitors; further: nearly all actives have a fitted effect of over 40% in size
Target sequence (P08659 whole entry, looked up): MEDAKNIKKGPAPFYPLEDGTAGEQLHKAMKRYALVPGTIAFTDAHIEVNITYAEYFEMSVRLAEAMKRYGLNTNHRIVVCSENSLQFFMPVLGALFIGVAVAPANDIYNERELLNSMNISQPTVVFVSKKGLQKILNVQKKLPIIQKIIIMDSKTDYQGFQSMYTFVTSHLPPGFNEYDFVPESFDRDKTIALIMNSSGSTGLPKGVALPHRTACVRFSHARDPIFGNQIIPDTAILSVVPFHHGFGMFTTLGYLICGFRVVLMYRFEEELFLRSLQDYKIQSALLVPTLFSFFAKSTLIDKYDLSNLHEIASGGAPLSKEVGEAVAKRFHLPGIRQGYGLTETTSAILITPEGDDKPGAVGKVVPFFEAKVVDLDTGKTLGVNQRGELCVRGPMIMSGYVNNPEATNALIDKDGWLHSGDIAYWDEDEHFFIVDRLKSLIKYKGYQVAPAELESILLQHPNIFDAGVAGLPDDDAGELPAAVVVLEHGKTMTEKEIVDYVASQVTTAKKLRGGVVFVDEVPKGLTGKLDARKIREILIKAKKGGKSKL
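Titration-based qHTS; buffer 50 mM imidazole pH 7.2, 50 mM KCl, 7 mM MgCl2, 10 uM ATP, 0.01% Tween 20, 0.05% BSA; luciferase/luciferin detector mix added after compound; 8 min, ambient; luminescence.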
Tau fil binding: tau filament binding. P10636. recombinant tau filaments, thioflavin S fluorescence, 15 h; filaments grown with octadecylsulfate alongside compound. Potency, µM (highest dose often 57.1 µM), inactives show at the highest dose activity change, negative = inhibition. 2% of 71,000 active;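 further: actives lower thioflavin S fluorescence by blocking filaments or displacing dye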
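Thioflavine S fluorescence (ex 450, em 510 nm) reports filaments formed from 1 uM human tau plus 30 uM ODS over 15 h at 37 C (10 mM HEPES pH 7.4, 100 mM NaCl, 5 mM DTT); compounds displacing dye or blocking filaments lower signal.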
15-hLO inh: inhibitors of human 15-lipoxygenase (ALOX15); P16050; purified 15hLO-1, xylenol orange hydroperoxide absorbance; Potency, µM (highest dose often 57.1 µM), for the others: at the top dose activity change, negative = inhibition, usual class: inhibitors; 1.4% of 74,000 active; AID 887; further: nearly all actives have a fitted effect of over 55% in size
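Compounds were preincubated 15 min at room temperature with 40 nM purified human enzyme (25 mM Hepes pH 7.5, 0.01% Triton X-100); 50 uM arachidonic acid reacted 6 min. Fe-xylenol orange detection, 30 min, absorbance ratio 573/405 nm.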
Numbers without * were called inactive; i = inactive; ? = inconclusive; / = no result shown; [ ] = another dose, or the depositor's remark. Unless noted, the call rests on the fitted dose curve; in most records, active means well fitted curve in the direction sought with a large enough effect; inconclusive means small, poorly fitted or top-dose-only effect, or another doubt; inactive means no such curve, though single readings can be large; an effect the other way counts as inactive or inconclusive. Unless noted, on the % scale 0 is the no-effect control and ±100 the full control effect; potency means the concentration at half of the fitted maximal effect.

SMILES | ERK AVP inh | Hsp90 Hop PPI | PK Bst | Luciferase inh | Tau fil binding | 15-hLO inh
O=C(Nc1cccnc1)Nc1ccc2c(c1)OCO2 | -14.7% | 0.4% | / | 15.8µM* | -3.8% | 0.2%
CCOC(=O)C1CCN(Cc2ccc(O)c3ncccc23)CC1 | -1.2% | 5.01µM* | >57 | 1.9% | -16.0% | 14.0%
c1ccc(C2=Nn3c(nnc3-c3cc(-c4ccccc4)n[nH]3)SC2)cc1 | 25.1µM* | -6.3% | >11.4 | ? | 209.5% | ?
CCCn1c(-c2ccc(F)cc2)nc2c(N3CCN(C)CC3)nc(C)nc21 | -6.7% | -6.3% | / | / | 24.1% | 20µM*
Cn1nc(-c2ccccc2)c2nc3ccccc3nc21 | 39.9% | ? | 7.97* | 0.5% | 257.9% | -2.2%
C[C@@]12CCC3c4ccc(OC5C=CC(c6ccccc6)OC5CO)cc4CCC3C1CCC2=O (stereo not given in full) | 26.7%[11.5 µM] | / | / | / | / | -19.0%[11.4 µM]
O=C(CCSc1nnnn1-c1ccccc1)N1CCOCC1 | -21.8% | -0.1% | >57 | 2.0% | -2.6% | 0.2%
CCCCOn1c(C)c(C(=O)OCC)c2c3nonc3ccc21 | 22.0% | 31.6µM* | >57 | 1.7% | 18.0% | -10.1%
CCCCCSc1nnc(-c2cc(Br)ccc2N)c(=O)[nH]1 | ? | -3.9% | >57 | 4.0% | 10µM* | -7.6%
Cc1nc2cc3nc(C)sc3cc2s1 | -5.6% | -4.7% | i | 15.8µM* | 14.0% | -32.2%
COc1cccc(Cn2c(=O)c(-c3ccc(Cl)cc3)nc3cnc(N4CCNCC4)nc32)c1 | -8.8% | 19.6% | / | -1.0%[11.4 µM] | 3.98µM* | 4.3%
CC(=O)NCCNc1nc(-c2cccc(NS(C)(=O)=O)c2)nc2ccccc12 | -29.9% | -4.1% | / | 1.9%[2.29 µM] | -0.8% | -4.0%
CCc1ccc(CNc2ccc(N3CCN(C(C)=O)CC3)cc2)cc1 | ? | ? | >57 | -0.5% | 12.6µM* | 15.8µM*
Cc1sc2nc3c4ccccc4c(NCc4ccco4)nn3c(=O)c2c1C | ? | -1.6% | 1.96* | ? | 52.8% | -18.1%
COc1ccc(N2CSC3=C(C#N)C(c4cc(OC)c(OC)cc4OC)CC(=O)N3C2)c(OC)c1 (stereo not given) | 4.0% | -5.9%[2.3 µM] | / | -15.5% | ? | ?
COc1ccc(C(=O)N2CCC3(CC2)CN(c2ccccn2)C3)cc1 | -0.9% | 3.7% | / | -1.8%[11.4 µM] | -4.9% | -1.9%
CC(=O)OCC(=O)[C@@]1(O)CC[C@@H]2[C@@H]3CCC4=CC(=O)CC[C@@]4(C)[C@H]3C(=O)C[C@]21C | / | -3.1% | / | 3.4% | -1.3% | /
NC(=O)c1cc(N)ccc1N1CCCC1 | -13.7% | -24.1% | >57 | -6.7% | 15.8µM* | ?
COc1ccc(C2c3c(oc4ccccc4c3=O)C(=O)N2c2ccccn2)cc1OC (stereo not given) | -13.6% | -4.3% | / | 1.3% | -7.4% | 10.8%
Cn1c(=O)c2c(nc(NC(Cc3ccccc3)C(=O)O)n2Cc2ccccc2)n(C)c1=O (stereo not given) | -8.3% | -5.9% | >57 | 1.0% | -2.9% | 25.1µM*
O=C(O)/C=C\c1cnc[nH]1 | -7.6% | -5.8% | / | 0.4% | -7.6% | 6.6%
O=S(=O)(O)c1ccc2c(N=Nc3c(O)ccc4ccccc34)cccc2c1 | -15.7%[11.5 µM] | ? | / | -7.1%[11.4 µM] | 3.16µM* | -14.1%[11.4 µM]
CC(C)[C@H](O)C1=CCCCC1=O | -5.4%[11.5 µM] | / | / | 0.8%[11.4 µM] | / | -15.2%[11.4 µM]
O=C(COC(=O)c1cccs1)c1ccc2c(c1)OCCO2 | 16.2% | -5.1% | 0.289* | 0.316µM* | 15.2% | -1.6%
CN1CCCC2(CCN(C(=O)c3cccn3C)CC2)C1 | 0.7% | 1.3% | / | -0.8%[11.4 µM] | -13.7% | -1.5%
SMILES | ERK AVP inh | Hsp90 Hop PPI | PK Bst | Luciferase inh | Tau fil binding | 15-hLO inh
CCCSc1nnc2nc3c(nn12)c1ccccc1n3C | / | -26.6% | / | -1.4% | 15.8µM* | 5.2%
CC(=O)c1sc2ccccc2c1OC(=O)c1ccco1 | -11.6% | -1.5% | / | -1.1% | 8.3% | -3.0%
COCCN(CCOC)C(=O)c1cc2sc3ccccc3c2s1 | 0.5% | 3.1% | >57 | -1.4% | 11.7% | -2.4%
COc1cccc(-c2cc(C(=O)N3CCN(c4ncccn4)CC3)c3ccccc3n2)c1 | ? | -3.1% | / | 6.31µM* | -3.4% | -7.8%
Cc1nonc1NC(=O)CSc1nnc(-c2ccoc2C)n1C | 34.3% | ? | >57 | 1.5% | 12.3% | -8.2%
Cc1ccc(N=Nc2c(O)c(S(=O)(=O)O)cc3cc(S(=O)(=O)O)ccc23)c(C)c1 | -6.0%[11.5 µM] | -23.6%[11 µM] | / | -17.9%[11.4 µM] | -9.0%[11.4 µM] | 6.3%[11.4 µM]
COCCNc1nc(C)nc2c1nc(-c1ccccc1)n2CCN1CCCC1 | 4.9% | -0.1% | / | / | 5.9% | 8.5%
COc1cccc(-c2cc(C(=O)Nn3cnnc3)c3ccccc3n2)c1 | -26.9% | -4.1% | / | 3.16µM* | 7.2% | -3.2%
O=C(Nc1nn[nH]n1)c1nc(-c2ccccc2)cc(=O)[nH]1 | 0.4%[11.5 µM] | -9.0%[11 µM] | / | 2.6%[11.4 µM] | -6.7%[11.4 µM] | 4.6%[11.4 µM]
Brc1ccc(-c2nc3ccccc3s2)s1 | 21.0% | 20.8% | ? | 15.8µM* | 6.3% | -6.9%
CCOC(=O)c1nn(-c2cc(C(=O)OC)cc(C(=O)OC)c2)cc1O | -8.4% | -0.6% | >57 | 1.6% | 3.6% | -2.1%
